Bioassay records from PubChem.
HepG2 viability – qHTS for Inhibitors of TGF-b: Cytotox Counterscreen | HepG2 CAGA-GFP viability, ATP luminescence, 18 h | Potency, µM (top dose mostly 46.1 µM), actives largely listed as cytotoxic | 0.76% of 410,000 active | AID 588856, 2011
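HepG2 CAGA-GFP cells (1000/well, DMEM with 1% FBS) received compound, then TGF-beta at 500 pg/mL final, and were incubated 18 hours at 37 degrees C. Viability was read by CellTiter-Glo luminescence. Media-only wells were set as complete cell-killing and DMSO as no toxicity.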
HT1080-NT tox – qHTS for induction of synthetic lethality in tumor cells producing 2HG: qHTS for the HT-1080-NT fibrosarcoma cell line; HT-1080-NT fibrosarcoma viability, CellTiter-Glo ATP luminescence, 48 h; AID 686970, 2013; 1.6% of 360,000 active; Potency, µM (top dose mostly 46.1 µM), hits mostly cytotoxic;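 further: NT is the 2HG producing partner of a matched IDH1 knockdown line; nearly all actives have a fitted effect of over 55% in size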
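Viability of the 2HG-overproducing fibrosarcoma line after 48 hours of compound exposure at 37 degrees C was determined by luminescence with CellTiter-Glo, and concentration-effect curves were then fitted and categorized.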
TGFb inhibitor – qHTS for Inhibitors of TGF-b | HepG2 CAGA-GFP TGF-b/SMAD3 reporter, GFP fluorescence, 18 h; TGF-beta stimulated, 500 pg/mL final | Potency, µM (series often up to 46.1 µM), usual class: inhibitors | 1.2% of 410,000 active | AID 588855, 2011; further: nearly all actives have a fitted effect of over 65% in size
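Smad-responsive CAGA-GFP expression was quantified in HEPG2 cells exposed to compounds and 500 pg/mL final TGF-beta for 18 h at 37 degrees C; unstimulated wells defined full inhibition.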
Giardia killer – Small Molecules that selectively kill Giardia lamblia: qHTS | Giardia lamblia trophozoite viability | activity change, % at 7.66 µM, hits read low | 0.15% of 340,000 active | AID 540267, 2011; in the data active means activity change below about -80%; inconclusive means between about -30% and that limit;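 further: parasites exposed to compound for two days anaerobically before the ATP read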
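Luminescence from cellular ATP indicates surviving trophozoites (100 cells/well) following 48 hrs anaerobic compound treatment at 37 deg C; signal develops 15-30 min at room temperature.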
HT1080 IDH1KD tx – qHTS for induction of synthetic lethality in tumor cells producing 2HG: qHTS for the HT-1080-IDH1KD cell line; HT-1080 IDH1 knockdown viability, ATP luminescence, 48 h; Potency, µM (highest dose often 46.1 µM), most hits filed as cytotoxic; 2% of 360,000 active
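Using the IDH1-knockdown HT-1080 line run in the same batch and compound series as the NT line, viability after 48 h at 37 °C was determined by CellTiter-Glo luminescence and expressed as % activity.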
IL1B secr inh – qHTS for Inhibitors of Inflammasome Signaling: IL-1-beta AlphaLISA Primary Screen | activity change, % at 57.5 µM | 4.7% of 360,000 active | THP-1 LPS/ATP IL-1B secretion, AlphaLISA, 16 h; hits give low values; in the data active means activity change below about -50%; inconclusive means mostly about -30% to -49%
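Secreted IL-1B measured by AlphaLISA bead assay after 16 h compound exposure of THP-1 cells; compounds (final up to 57.5 uM) added 1 h before LPS (250 ng/mL) and ATP (1.25 mM) stimulation; lower signal means less secretion.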
A number is an active result; 0 = inactive; ? = inconclusive; - = not tested or not shown; [ ] = remark or other dose. Hits are enriched below; roughly 6.5% of the tested compounds scored in any of these assays. Unless noted, the call rests on the fitted dose curve; in most records, active means well fitted curve in the direction sought with a large enough effect; inconclusive means small, poorly fitted or top-dose-only effect, or another doubt; inactive means no such curve, though single readings can be large; an effect the other way counts as inactive or inconclusive.

SMILES	HepG2 viability	HT1080-NT tox	TGFb inhibitor	Giardia killer	HT1080 IDH1KD tx	IL1B secr inh
Cc1ccc(C)c(CSc2nnc(C)c(=O)[nH]2)c1	0	0	0	0	0	0
Cc1cc(NC(=O)CS(=O)c2cn(Cc3cccc(Cl)c3)c3ccccc23)no1 (stereo not given)	0	0	12.6µM	-	?	0
CC(C)C1NC(=S)N(C2CCCCC2)C1=O (stereo not given)	0	0	0	0	0	0
O=C1ON=C(c2ccccc2)/C1=C/c1ccc(O)cc1	0	0	0	0	0	-99
Cn1c(=O)c2[nH]c(SCCN3CCOCC3)nc2n(C)c1=S	0	0	0	0	0	0
CCCCc1ccc(NC(=O)CSc2nc(=O)n(CCN3CCOCC3)c3c2CCC3)cc1	0	0	0	0	0	-70
CCOc1ccc(N(CC(=O)Nc2c(C)n(C)n(-c3ccccc3)c2=O)S(=O)(=O)c2ccccc2)cc1	0	0	0	0	0	0
C#CCSc1nc2sc3c(c2c(=O)n1Cc1ccccc1)CCCC3	0	-	0	-	-	-
CCOC(=O)C1=C(C)N(c2ccc(OC)cc2)C(=O)/C1=C\c1cccs1	0	0	0	0	0	-59.9
Cc1ccc(OCCNc2ccc(C(F)(F)F)cc2[N+](=O)[O-])cc1	0	0	0	0	0	0
O=C(NC1CCC(O)CC1)c1ccc(Br)o1 (stereo not given)	0	0	0	0	0	0
c1cnc(SCCCOc2ccc3ccccc3c2)nc1	0	0	0	0	0	0
O=C(NC(=S)Nc1cccc(S(=O)(=O)NC2=NCCC2)c1)c1cc(-c2ccco2)nc2ccccc12	0	9.2µM	0	0	1.64µM	0
CC12CCC(C(=O)Nc3cccc(Cl)c3Cl)([C@H](Br)C1=O)C2(C)C (stereo not given in full)	0	?	0	0	0	0
Cc1ccc(Cl)c(NC(=O)COC(=O)C2CCC2)c1Cl	0	0	0	0	0	0
CN(C(=O)C1CCCN(c2ncnc3c2nc2n3CCCCC2)C1)c1cccc(Cl)c1 (stereo not given)	0	?	?	0	?	0
Cc1cnc2c3c(cc(Cl)c2c1)-c1ccccc1S(=O)(=O)N3	0	-	4µM	0	-	-
O=C1NN=C(c2ccc(Cl)cc2)CC1c1cccc(Br)c1 (stereo not given)	0	?	10µM	0	?	-51
COc1ccccc1C1c2[nH]c3ccccc3c2C[C@H]2C(=O)N(C3CCN(Cc4ccccc4)CC3)CC(=O)N12 (stereo not given in full)	0	?	11µM	0	?	0
COc1ccc(C2C3=C(Nc4ncnn42)c2ccccc2CCC3)cc1 (stereo not given)	0	0	0	0	0	0
CCCCc1c(-c2ccc(OC)c(OC)c2)ncn1CCc1ccccc1OC	-	14.6µM	-	-	11.6µM	-50.9
COC(=O)[C@@H](Cc1c[nH]c2ccccc12)NC(=O)CNC(=O)c1ccccc1OC	0	0	0	0	0	-99
Nc1ccc2c(c1)Cc1cc(N)c(Cl)cc1-2	0	0	0	0	0	0
COc1ccc(CCNc2nc(-c3sc(C)nc3C)cs2)cc1OC	0	0	0	0	0	-56
O=C(NCc1ccccc1)c1cc(C2CCCN(S(=O)(=O)c3cccs3)C2)on1 (stereo not given)	0	0	0	-	0	-59
SMILES	HepG2 viability	HT1080-NT tox	TGFb inhibitor	Giardia killer	HT1080 IDH1KD tx	IL1B secr inh
S=C(NCCN1CCOCC1)Nc1ccc(Cl)c(Cl)c1	0	0	0	0	0	0
CCOC(=O)N1CCN(c2nnc(-c3ccccc3)c3ccccc23)CC1	0	0	0	0	0	?
O=C(c1cccc(S(=O)(=O)N2CCc3ccccc3C2)c1)N1CCN(c2ccccc2)CC1	0	0	?	0	0	0
Nc1[nH]n(-c2ccccc2)c(=O)c1N=Nc1ccc2c(c1)OCO2	0	0	0	0	?	0
O=c1c2cc(Cl)cc(Cl)c2nc2n1CCC2	0	0	0	0	0	0
COc1ccc(C2(OC)Oc3cc(OC)ccc3C(=O)C2(O)OC)cc1 (stereo not given)	0	0	?	0	?	-74
CC(C)(C)c1cc2nc(NCc3cccc(Cl)c3)ccn2n1	0	?	0	-	0	0
O=C(/C=C/c1ccc2ccccc2n1)N1CCN(c2ccccc2)CC1	0	0	0	0	0	0
O=C(C#Cc1ccccc1)Nc1ccc(F)cc1	0	16µM	?	0	18µM	-97
O=C(Nc1cccc(S(=O)(=O)N2CCCC2)c1)c1ccc(Cl)nc1	0	?	0	0	6.5µM	0
CCn1c(=O)c2ccccc2n(Cc2cccc([N+](=O)[O-])c2)c1=O	0	0	0	0	0	-50
COc1ccc(NS(=O)(=O)c2cc(NC(=O)c3ccc(C)o3)ccc2N2CCCCC2)cc1	0	0	0	0	0	0
COc1ccc(S(=O)(=O)Nc2cccc3cccnc23)cc1	0	-	7.1µM	0	-	-
COc1ccc(CNS(=O)(=O)c2ccc3c(c2)CC(C)N3C(=O)C2CC2)cc1 (stereo not given)	0	?	0	0	?	-65
COc1ccc(/C=C2/SC(=S)NC2=O)cc1OCc1ccccc1	0	0	0	0	0	0
Cn1c(=NC(=O)CCl)sc2ccccc21	11µM	5.8µM	?	0	6.5µM	-120
C=CC[C@@H](CC(=O)N(CCO)Cc1ccccc1)C(=O)N[C@H](C)COC(=O)[C@@H](CC=C)Cc1ccc(F)cc1	0	0	0	0	0	0
O=C1C(Cl)=C(NCCc2ccccc2)C(=O)c2ccccc21	0	9.2µM	?	0	?	?
COc1ccc(N(C)C(=O)CCn2cnc3onc(-c4ccc(F)cc4)c3c2=O)c(OC)c1	0	-	0	-	-	-
COC(=O)C1(C)CCC(C(=O)Nc2ccccc2)C1(C)C (stereo not given)	0	0	0	0	0	0
